# From PubChem BioAssay
# Vif-A3F inh: inhibitors of Vif-A3F interaction | Potency, µM (titrated, usually from 46.1 µM), for the others: at the highest dose activity, negative = active | HeLa A3F-eYFP + Vif (tagged APOBEC3F with the HIV-1 protein that degrades it), YFP fluorescence increase | 390,000 compounds, 0.2% hits; note: potency is the fitted concentration of half-maximal effect; % of control where 0% means no effect; nearly all actives have a fitted effect of over 65% in size
#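 Fluorescence increase (Ex 488/Em 500-530) after overnight compound treatment at 37 deg C flags inhibition of Vif-driven A3F-eYFP loss in stable HeLa A3F-eYFP/Vif cells seeded overnight beforehand.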
# Epigenetic derep: derepresses silenced GFP reporter in murine cells; 280,000 compounds, 0.2% hits; Potency, µM (series often up to 53.9 µM), for the others: at the top dose GFP activation, actives largely listed as activators; murine LDR cells, GFP reporter derepression, 30 h; note: potency is the fitted concentration of half-maximal effect; % of control where 0% means no effect; nearly all actives have a fitted effect of over 60% in size
#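 Derepression of a silenced CMV-GFP reporter in murine LDR cells is scored by enumerating GFP-positive cells with a laser-scanning microplate cytometer after 30 hours of treatment at 37 C.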
# PINK1 expr mod: changes PINK1 expression; PINK1 immunofluorescence, high-content cytometry, 24 h; Potency, µM (doses to about 76.6 µM), for the others: at the highest dose activation (PINK1 increase), most hits filed as activators; 410,000 compounds, 0.2% hits; active = well fitted activation curve with a large enough effect; inconclusive = small, poorly fitted or top-dose-only effect; cell line not stated here; note: potency is the fitted concentration of half-maximal effect; % of control where 0% means no effect; nearly all actives have a fitted effect of over 65% in size
#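 Stable cell line, 250 cells/well, 12 h attachment; compounds pinned at 5 concentrations, 24 h; CCCP control. Fixed with nuclear dye, primary antibodies 12 h at 10 degrees C, secondary plus cell stain; laser-scanning cytometer read.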
# Vif-A3G inh: inhibitors of Vif-APOBEC3G interaction | HeLa A3G-eYFP + Vif (tagged APOBEC3G with the HIV-1 protein that degrades it), YFP fluorescence, overnight | Potency, µM (highest dose often 46.1 µM), for the others: at the highest dose activity, negative = active, actives largely listed as inhibitors | 410,000 compounds, 0.076% hits | AID 602310; note: potency is the fitted concentration of half-maximal effect; % is set by controls: 0 for no effect and ±100 for the full control effect; nearly all actives have a fitted effect of over 60% in size
# Target sequence (Q9HC16 whole entry, looked up): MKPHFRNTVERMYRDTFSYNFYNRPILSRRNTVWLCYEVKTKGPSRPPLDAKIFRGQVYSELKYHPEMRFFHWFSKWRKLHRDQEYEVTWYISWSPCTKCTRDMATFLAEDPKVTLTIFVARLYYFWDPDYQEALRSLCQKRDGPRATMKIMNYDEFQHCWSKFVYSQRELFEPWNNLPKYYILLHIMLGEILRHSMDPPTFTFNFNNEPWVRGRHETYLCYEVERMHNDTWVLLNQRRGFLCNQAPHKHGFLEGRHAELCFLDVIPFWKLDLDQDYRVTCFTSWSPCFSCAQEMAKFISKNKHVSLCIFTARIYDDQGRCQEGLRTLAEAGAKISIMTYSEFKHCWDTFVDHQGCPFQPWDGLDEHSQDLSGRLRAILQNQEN
#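 Read-out is eYFP fluorescence (Ex 488/Em 500-530) from Vif-expressing HeLa A3G-eYFP cells; more signal means A3G escaped Vif-mediated degradation. Cells plated overnight, compound pinned in, incubated overnight at 37 deg C.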
# C127i cell count: parental c127i cell effect of epigenetic modulator hits | shares compounds with Epigenetic derep | mouse c127i parental cells, fluorescent cell count, 30 h | Potency, µM, without a hit: at the highest dose fluorescent cell count, hits mostly activators | 60 compounds, 20% hits | AID 493065
# HCC4017 viab: epigenetic modulators: cytotoxicity in HCC4017 lung cancer cells | shares compounds with Epigenetic derep | HCC4017 NSCLC viability, CellTiter-Glo ATP luminescence, 72 h | Potency, µM (titrated, usually from 46.1 µM), for inactives: at the top dose activity change, negative = cytotoxicity, most hits filed as cytotoxic | 45 compounds, 30% hits
# H358 tox: reduces H358 lung cancer cell viability among epigenetic modulators. shares compounds with Epigenetic derep. H358 NSCLC viability, ATP luminescence, 72 h. 45 compounds, 30% hits. Potency, µM (titrated, usually from 46.1 µM), inactives show top-dose activity change, negative = viability loss, hits mostly cytotoxic. AID 493074
# An asterisk follows results filed as active; ? = inconclusive; / = no result given; [ ] = dose if it differs, or a comment. Shown are actives, neighbours in structure and some others; about 0.51% of the full set was active somewhere. Unless noted, calls come from the whole dose curve; as a rule, active = well fitted curve in the direction sought with a large enough effect; inconclusive = small, poorly fitted or top-dose-only effect, or another doubt; inactive = no such curve, though single readings can be large; an effect the other way counts as inactive or inconclusive.
SMILES,Vif-A3F inh,Epigenetic derep,PINK1 expr mod,Vif-A3G inh,C127i cell count,others
Cc1ccc(CN2C(=O)C[C@@H](NS(=O)(=O)c3ccc4ccccc4c3)C/C=C\C2c2ccc(C)cc2)cc1 (stereo partly drawn),/,1%[40.7 µM],/,/,/,
Cc1ccc(-n2c(SCC(=O)NCc3ccccc3)nc3c([nH]c4ccccc43)c2=O)cc1,-15%,18%,6%,5%,/,
CCOC1=C2CN(S(=O)(=O)c3ccc(C)cc3)CC[C@@H]2N(S(=O)(=O)c2ccc(C)cc2)[C@H](c2ccccc2)C1,/,/,1%,0%,/,
CCCCCCCCCCCCCCCC[n+]1ccc(/C=C/c2c[nH]c3ccccc23)c2ccccc21,/,/,/,1%,/,
COc1ccc2c(C)cc(SCC(=O)N(C)C3CCS(=O)(=O)C3)nc2c1 (stereo not drawn),11µM*,10µM*,-1%,?,?,HCC4017 viab=-14%;H358 tox=-8%
Cc1ccc(/C=[N+](\[O-])c2ccc(N(C)C)cc2)c2nsnc12,15%,?,-2%,-23%,18%,HCC4017 viab=14µM*;H358 tox=28µM*
O=C(COc1ccc(Br)cc1Cl)NCCCN1CCOCC1,4%,/,-1%,-1%,/,
O=S(=O)(Nc1nc2ccccc2nc1N1CCN(c2ccccn2)CC1)c1ccc(Cl)cc1,7.9µM*,0%,17%,?,/,
CC(C)C(=O)N1CCN(c2ccc(NC(=O)c3ccc([N+](=O)[O-])o3)cc2Cl)CC1,1%,?,2%,?,?,
CCCC(=O)N1CCN(c2ccc(NC(=O)c3ccc([N+](=O)[O-])o3)cc2Cl)CC1,0%,?,0%,?,4%,HCC4017 viab=1.8µM*;H358 tox=2.5µM*
CCc1nnc(NC(=O)c2cccc(C(=O)Nc3nnc(CC)s3)n2)s1,-12%,2.5µM*,-2%,-2%,6%,HCC4017 viab=0.5µM*;H358 tox=0.56µM*
COc1ccc2cc(/C=N/NC(=O)c3c(Cl)cnn3C)c(Cl)nc2c1,0%,?,?,-1%,/,
C(=N\Nc1nc(-c2ccccn2)nc2ccccc12)/c1ccccc1,/,10µM*,-1%,-15%,5%,HCC4017 viab=0.4µM*;H358 tox=?
N#C/C(=C\c1ccc(OCc2ccccc2)cc1)C(=O)Nc1nc2c(s1)CCN(Cc1ccccc1)C2,?,2%,11%,1%,/,
CC(=O)N[C@@H](CSC(=O)[C@]1([C@@H](O)C(C)C)NC(=O)[C@H](C)[C@@H]1O)C(=O)O,/,?,/,/,25µM*,
N#C/C(=C/c1ccc(N2CCCCC2)o1)C(=O)Nc1ccc2ccccc2c1,-6%,2.5µM*,7.1µM*,9%,/,
Cc1ccc(-c2nc(C=Nc3ccc(O)cc3)c(O)o2)cc1,25µM*,?,3%,?,/,
COc1ccc(S(=O)(=O)N2CCC(c3nc4ccccc4s3)CC2)cc1OC,0%,-1%,3%,5%,/,
CSc1cccc(NC(=S)N2CCC(N(C)C3CCCCC3C)CC2)c1 (stereo not drawn),0%,0%,0%,4%,/,
N#C/C(=C/c1ccc(N2CCCCC2)o1)C(=O)Nc1ccc(Cl)cc1,-491%,0.63µM*,13µM*,-2%,/,
CC(C)=CC(=O)O[C@H]1[C@@H]2[C@H](C)C(=O)O[C@@H]2C[C@@H](C)[C@@H]2[C@@H](O)CC(=O)[C@]21C,2%,-2%,4%,-1%,/,
S=C(Nc1ccccc1)c1ccccn1,-1%,5.6µM*,2%,?,22µM*,HCC4017 viab=-27%;H358 tox=-17%
O=C(NC(=S)N1CCCCC1)C12CC3CC(CC(C3)C1)C2,3%,-1%,-2%,1%,/,
O=C1NC(c2ccc(Br)cc2)Oc2ccccc21 (stereo not drawn),-6%,/,3%,0%,/,
COc1ccc(C2CC(c3ccccc3)=NN2S(=O)(=O)c2ccccc2)cc1 (stereo not drawn),?,?,6%,-29%,/,
SMILES,Vif-A3F inh,Epigenetic derep,PINK1 expr mod,Vif-A3G inh,C127i cell count,others
COc1cccc(-n2c(-c3ccc4[nH]c(C)c(C)c4c3)n[nH]c2=S)c1,-8%,-4%,1%,-9%,/,
COc1ccc(OC)c(Nc2nc3nonc3nc2N2CCCC(C)C2)c1 (stereo not drawn),-9%,?,?,-5%,14µM*,
Cc1cc(N2CCCC2)ccc1/C=C1/C(=O)N(C)C(=S)N1C,11µM*,?,17%,?,/,
Cn1nnnc1SCc1nc2scc(-c3ccc(Cl)cc3)c2c(=O)[nH]1,22µM*,?,40µM*,-21%,/,
Cc1onc(-c2c(F)cccc2Cl)c1C(=O)Nc1ccc(S(=O)(=O)N2CCOCC2)cc1,-3%,/,0%,-2%,/,
CN(C)c1ccc(/C=N/N(CCO)C2=NS(=O)(=O)c3ccccc32)cc1,22µM*,/,16%,5%,/,
O=C(Nc1ccccn1)c1cc2cc([N+](=O)[O-])ccc2s1,3%,-1%,2%,-5%,/,
CN(C)S(=O)(=O)c1ccc2c(c1)/C(=C/c1cc3c([nH]1)CCCC3)C(=O)N2,?,7.9µM*,?,?,3.2µM*,
COc1nc(Nc2nc3ccccc3c(=O)[nH]2)nc2ccc(C)cc12,1%,?,9%,-7%,5%,HCC4017 viab=2.8µM*;H358 tox=3.1µM*
Cc1ccc(-n2ncc3c(NNC(=O)c4ccco4)ncnc32)c(C)c1,0%,0%,0%,0%,/,
Cc1[nH]c2ccccc2c1/C=C/c1cc[n+](C)cc1,?,14µM*,?,3.2µM*,/,
N#Cc1c(C(F)(F)F)cc(-c2ccc(F)cc2)nc1SCC(=O)Nc1ccccc1,10%,7%,3%,7%,/,
O=c1oc2ccc(Cl)cc2cc1-c1nc(-c2cccs2)no1,-2%,-3%,0%,4%,/,
c1ccc(-c2cn3nc(-c4ccccc4)c(-c4ccccc4)nc3n2)cc1,?,-1%,-1%,?,/,
CCOc1cc(C(=O)Nc2cc(C)ccn2)cc(OCC)c1OCC,-2%,0%,1%,0%,/,
O=C(O)CCCCCN1C(=O)/C(=C\c2ccc(-c3ccc(Cl)cc3)o2)SC1=S,?,3.5µM*,3%,-6%,7.9µM*,
CC(C)c1ccc(NC(=O)c2cn(C3CCCCC3)c(=O)c3c2c2ccccc2n3C)cc1,7%,1%,0%,3%,/,
CCCCn1c(NC(=O)c2ccco2)c(S(=O)(=O)c2ccc(C)cc2)c2nc3ccccc3nc21,25µM*,2%,1%,?,/,
Cc1ccc(CNS(=O)(=O)c2ccc3c(c2)CC(C)N3C(=O)C2CCC2)cc1 (stereo not drawn),1%,-1%,2%,5%,/,
